The panel holds about 83,000 compounds, 20% with a hit somewhere; the sample as a whole holds those more often.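 Interpretation: 100, growth as untreated; towards 0, rising growth inhibition; 0, no net growth; 0 to -100, cell death. Compounds scoring below 10 were considered active.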 The source made the active and inactive calls.
Legend:
Experiment in all cases: NCI-60 one-dose screen, 48 h (100 = growth as untreated, 0 = no growth, -100 = all killed)
Conditions in all cases: 10 µM unless noted
DU-145 prostate = system: DU-145 prostate
K-562 leukemia = system: K-562 leukemia
MALME-3M melanoma = system: MALME-3M melanoma
MDA-MB-231 breast = system: MDA-MB-231 breast
RXF 393 renal = system: RXF 393 renal
SF-268 CNS = system: SF-268 CNS
SF-295 CNS = system: SF-295 CNS
SF-539 CNS = system: SF-539 CNS
UACC-257 melanoma = system: UACC-257 melanoma
M14 melanoma = system: M14 melanoma
HCT-15 colon = system: HCT-15 colon
HT29 colon = system: HT29 colon
SNB-75 CNS = system: SNB-75 CNS
SNB-19 CNS = system: SNB-19 CNS
U251 CNS = system: U251 CNS
PC-3 prostate = system: PC-3 prostate
SK-MEL-5 melanoma = system: SK-MEL-5 melanoma
UACC-62 melanoma = system: UACC-62 melanoma
LOX IMVI melanoma = system: LOX IMVI melanoma
SK-MEL-28 melanoma = system: SK-MEL-28 melanoma

Measured: growth

O=[N+]([O-])c1ccc(Oc2ccc(-c3ccccc3)cc2)cc1
inactive: DU-145 prostate 97.5% | K-562 leukemia 70.8% | MALME-3M melanoma 109% | MDA-MB-231 breast 88.5% | RXF 393 renal 102% | SF-268 CNS 94.5% | SF-295 CNS 89.4% | SF-539 CNS 94.7% | UACC-257 melanoma 98.1% | M14 melanoma 98.3% | HCT-15 colon 81.8% | HT29 colon 76.6% | SNB-75 CNS 93.5% | SNB-19 CNS 94% | U251 CNS 88.5% | PC-3 prostate 75.8% | SK-MEL-5 melanoma 88.2% | UACC-62 melanoma 63% | LOX IMVI melanoma 96.3% | SK-MEL-28 melanoma 105%

CCOC(=O)c1cnn(-c2nc(-c3ccc(F)cc3)c(C#N)c(N3CCOCC3)n2)c1N
inactive: DU-145 prostate 102% | K-562 leukemia 91.8% | MALME-3M melanoma 107% | MDA-MB-231 breast 107% | RXF 393 renal 122% | SF-268 CNS 98.7% | SF-295 CNS 101% | SF-539 CNS 97.2% | UACC-257 melanoma 106% | M14 melanoma 106% | HCT-15 colon 101% | HT29 colon 92% | SNB-75 CNS 82.2% | SNB-19 CNS 95.1% | U251 CNS 95.3% | PC-3 prostate 95.1% | SK-MEL-5 melanoma 96.6% | UACC-62 melanoma 90.8% | LOX IMVI melanoma 106% | SK-MEL-28 melanoma 111%

CCOC(=O)c1c(C)nc2c(c1N)/C(=C/c1cccs1)C(=O)N2c1ccc(OC)cc1
active: RXF 393 renal -23.1% | SF-539 CNS 7.71%
inactive: DU-145 prostate 44.5% | K-562 leukemia 59.1% | MALME-3M melanoma 26.9% | MDA-MB-231 breast 36.5% | SF-268 CNS 47.6% | SF-295 CNS 47.2% | UACC-257 melanoma 36.1% | M14 melanoma 58.2% | HCT-15 colon 72.8% | HT29 colon 51.3% | SNB-75 CNS 30.6% | SNB-19 CNS 42.2% | U251 CNS 12.4% | PC-3 prostate 35% | SK-MEL-5 melanoma 45.7% | UACC-62 melanoma 38.3% | LOX IMVI melanoma 37.6% | SK-MEL-28 melanoma 37%

c1ccc(-c2cn3ccnc3c(-c3ccc4c(c3)ncn4C3CCCCC3)n2)cc1
inactive: DU-145 prostate 97.4% | K-562 leukemia 68.9% | MALME-3M melanoma 120% | MDA-MB-231 breast 93.4% | RXF 393 renal 76.7% | SF-268 CNS 98.7% | SF-295 CNS 101% | SF-539 CNS 97.8% | UACC-257 melanoma 110% | M14 melanoma 98.4% | HCT-15 colon 80.9% | HT29 colon 90.8% | SNB-75 CNS 94.4% | SNB-19 CNS 98.3% | U251 CNS 95.6% | PC-3 prostate 86.5% | SK-MEL-5 melanoma 94.3% | UACC-62 melanoma 98% | LOX IMVI melanoma 95.1% | SK-MEL-28 melanoma 111%

O=C(O)COc1ccc2c(=O)c3sc4c(=O)c5ccccc5c(=O)c4c3c(=O)c2c1
active: DU-145 prostate -89.6% | MALME-3M melanoma -75.4% | SF-295 CNS -97% | SF-539 CNS -45.7% | UACC-257 melanoma -3.61% | M14 melanoma -95.6% | HCT-15 colon -75% | HT29 colon -37.4% | SNB-75 CNS -42% | SNB-19 CNS 0.0814% | SK-MEL-5 melanoma -99.6% | UACC-62 melanoma -91.4% | LOX IMVI melanoma -37.6% | SK-MEL-28 melanoma -16.2%
inactive: K-562 leukemia 24.9% | MDA-MB-231 breast 45.2% | RXF 393 renal 49.3% | SF-268 CNS 44.7% | U251 CNS 29.8% | PC-3 prostate 54%

Cc1ccc(C2=N[C@H]3CCC[C@@H]3N(c3ccccc3)C(C(Cl)Cl)=N2)cc1
inactive: DU-145 prostate 101% | K-562 leukemia 94.9% | MALME-3M melanoma 95% | MDA-MB-231 breast 117% | RXF 393 renal 83.2% | SF-268 CNS 94.6% | SF-295 CNS 91.7% | SF-539 CNS 105% | UACC-257 melanoma 110% | M14 melanoma 91.9% | HCT-15 colon 99% | HT29 colon 89.7% | SNB-75 CNS 77% | SNB-19 CNS 113% | U251 CNS 112% | PC-3 prostate 101% | SK-MEL-5 melanoma 104% | UACC-62 melanoma 105% | LOX IMVI melanoma 87.9% | SK-MEL-28 melanoma 101%

CC(C)(C)c1ccc(O)c(Cc2cc(C(C)(C)C)ccc2O)c1
inactive: DU-145 prostate 105% | K-562 leukemia 87.1% | MALME-3M melanoma 104% | MDA-MB-231 breast 88.1% | RXF 393 renal 101% | SF-268 CNS 93.1% | SF-295 CNS 109% | SF-539 CNS 108% | UACC-257 melanoma 86.6% | M14 melanoma 92.3% | HCT-15 colon 101% | HT29 colon 98.7% | SNB-75 CNS 89.2% | SNB-19 CNS 101% | U251 CNS 90.2% | PC-3 prostate 12.5% | SK-MEL-5 melanoma 99% | UACC-62 melanoma 87.8% | LOX IMVI melanoma 99.1% | SK-MEL-28 melanoma 104%

COc1cc(/C=C/CO)cc(OC)c1O[C@@H]1O[C@H](CO)[C@@H](O)[C@H](O)[C@H]1O
inactive: DU-145 prostate 110% | K-562 leukemia 96.6% | MALME-3M melanoma 102% | MDA-MB-231 breast 90.2% | RXF 393 renal 100% | SF-268 CNS 102% | SF-295 CNS 98.7% | SF-539 CNS 105% | UACC-257 melanoma 96.3% | M14 melanoma 104% | HCT-15 colon 101% | HT29 colon 100% | SNB-75 CNS 94.9% | SNB-19 CNS 97.2% | U251 CNS 96.1% | PC-3 prostate 95.1% | SK-MEL-5 melanoma 98.9% | UACC-62 melanoma 100% | LOX IMVI melanoma 96.1% | SK-MEL-28 melanoma 105%

CCOC(=O)C1=C(C)n2nc(CC#N)c(C#N)c2NC1c1ccc(Cl)cc1 (stereo not given)
inactive: DU-145 prostate 97.2% | K-562 leukemia 115% | MALME-3M melanoma 87.4% | MDA-MB-231 breast 88.8% | RXF 393 renal 100% | SF-268 CNS 87.3% | SF-295 CNS 102% | SF-539 CNS 96.8% | UACC-257 melanoma 114% | M14 melanoma 91.2% | HCT-15 colon 97.1% | HT29 colon 111% | SNB-75 CNS 86.1% | SNB-19 CNS 106% | U251 CNS 107% | PC-3 prostate 91.3% | SK-MEL-5 melanoma 98.3% | UACC-62 melanoma 94.4% | LOX IMVI melanoma 94.7% | SK-MEL-28 melanoma 101%

C=C1C(=O)O[C@H]2[C@H]1CC/C(COC(=O)CCCCC(=O)OC/C1=C/CC[C@@]3(C)O[C@H]3[C@H]3OC(=O)C(=C)[C@@H]3CC1)=C\CC[C@@]1(C)O[C@@H]21
active: K-562 leukemia 9% | RXF 393 renal -44.1%
inactive: DU-145 prostate 56.2% | MALME-3M melanoma 25.5% | MDA-MB-231 breast 29.5% | SF-268 CNS 82.2% | SF-295 CNS 101% | SF-539 CNS 46.5% | UACC-257 melanoma 81.9% | M14 melanoma 47.8% | HCT-15 colon 18.1% | HT29 colon 40.1% | SNB-75 CNS 79.2% | SNB-19 CNS 89.9% | U251 CNS 81.4% | PC-3 prostate 68.6% | SK-MEL-5 melanoma 77.9% | UACC-62 melanoma 48.3% | LOX IMVI melanoma 52.2% | SK-MEL-28 melanoma 76.8%

Cc1nc(C)c(C)nc1C
inactive: DU-145 prostate 108% | K-562 leukemia 93.1% | MALME-3M melanoma 102% | MDA-MB-231 breast 108% | RXF 393 renal 120% | SF-268 CNS 105% | SF-295 CNS 107% | SF-539 CNS 104% | UACC-257 melanoma 88.1% | M14 melanoma 101% | HCT-15 colon 109% | HT29 colon 97% | SNB-75 CNS 101% | SNB-19 CNS 99.2% | U251 CNS 96.7% | PC-3 prostate 98.3% | SK-MEL-5 melanoma 102% | UACC-62 melanoma 101% | LOX IMVI melanoma 101% | SK-MEL-28 melanoma 113%

Nc1c(C(=O)Nc2ccccn2)sc2nc3c(cc12)CCCCC3
inactive: DU-145 prostate 12.2% | MALME-3M melanoma 73.1% | MDA-MB-231 breast 46.6% | RXF 393 renal 13.1% | SF-268 CNS 53.4% | SF-295 CNS 15.4% | UACC-257 melanoma 72.5% | M14 melanoma 10.8% | HCT-15 colon 24% | SNB-75 CNS 12.3% | SNB-19 CNS 33.4% | U251 CNS 23.2% | PC-3 prostate 31.4% | SK-MEL-5 melanoma 22.2% | UACC-62 melanoma 40.8% | LOX IMVI melanoma 48.6% | SK-MEL-28 melanoma 73.7%
active: K-562 leukemia 7.25% | SF-539 CNS 4.89% | HT29 colon 7.16%

O=Cc1[nH]c(Sc2ccccc2)c2ccccc12
inactive: DU-145 prostate 83% | K-562 leukemia 35.5% | MALME-3M melanoma 58.2% | MDA-MB-231 breast 85.1% | RXF 393 renal 75.1% | SF-268 CNS 75% | SF-295 CNS 114% | SF-539 CNS 78.8% | UACC-257 melanoma 77.7% | M14 melanoma 81.3% | HCT-15 colon 70.3% | HT29 colon 55.4% | SNB-75 CNS 42.8% | SNB-19 CNS 89.1% | U251 CNS 67.5% | PC-3 prostate 46.4% | SK-MEL-5 melanoma 74% | UACC-62 melanoma 62.3% | LOX IMVI melanoma 80.5% | SK-MEL-28 melanoma 92.9%

CCCCC(=O)Nc1c(C(=O)Nc2ccccc2)sc2nc3c(cc12)C(OC(=O)CCCC)CCC3 (stereo not given)
inactive: DU-145 prostate 87.9% | K-562 leukemia 85.3% | MALME-3M melanoma 105% | MDA-MB-231 breast 87.9% | RXF 393 renal 95.2% | SF-268 CNS 85.7% | SF-295 CNS 101% | SF-539 CNS 94.7% | UACC-257 melanoma 110% | M14 melanoma 97.5% | HCT-15 colon 81.3% | HT29 colon 79.4% | SNB-75 CNS 89.3% | SNB-19 CNS 97.2% | U251 CNS 79.8% | PC-3 prostate 90.7% | SK-MEL-5 melanoma 84.5% | UACC-62 melanoma 87.6% | LOX IMVI melanoma 85.1% | SK-MEL-28 melanoma 110%

CC(=O)O[C@@H]1C[C@]2(C)[C@H]3[C@H](O)C[C@@H]4C5=CC(C)(C)CC[C@]5(C)CC[C@@]4(C)[C@]3(C)CC[C@H]2C(C)(C)[C@H]1O
inactive: DU-145 prostate 107% | K-562 leukemia 108% | MALME-3M melanoma 107% | MDA-MB-231 breast 113% | RXF 393 renal 111% | SF-268 CNS 101% | SF-295 CNS 104% | SF-539 CNS 102% | UACC-257 melanoma 110% | M14 melanoma 99.3% | HCT-15 colon 100% | HT29 colon 97.8% | SNB-75 CNS 91.6% | SNB-19 CNS 104% | U251 CNS 97.6% | PC-3 prostate 84.9% | SK-MEL-5 melanoma 114% | UACC-62 melanoma 97.4% | LOX IMVI melanoma 98.7% | SK-MEL-28 melanoma 106%

Source: PubChem BioAssay (NCI)
